# Assay outcomes: PubChem, National Center for Advancing Translational Sciences (NCATS)
# Shiga inhibitor: A qHTS for Small Molecule Inhibitors of Shiga Toxin; actives 9.2% (n = 290,000); inhibition, % at 38.7 µM; Vero cells, Shiga toxin protein synthesis inhibition reporter; AID 2315, 2010; in the data active means inhibition mostly above about 28%, no sharp cut-off; inactive means mostly below about 43%; further: 0% is about no effect
# Pf growth 96h: Primary qHTS for delayed death inhibitors of the malarial parasite plastid, 96 hour incubation; P. falciparum luciferase reporter growth, 96 h; Potency, µM (titrated, usually from 28.7 µM), for the others: at the top dose activity change, negative = inhibition, most hits filed as inhibitors; actives 6.9% (n = 320,000); further: potency means the concentration at half of the fitted maximal effect; on the % scale 0 is the no-effect control and ±100 the full control effect
#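 96 h incubation, 37 C, 5% CO2, of luciferase-reporter P. falciparum-infected RBCs (2% hematocrit, 0.05% parasitemia final) with test compounds; endpoint luminescence.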
# AMA1 RON2 block: qHTS for Inhibitors of AMA1-RON; Towards Development of Antimalarial Drug Lead: Primary Screen | Plasmodium falciparum AMA1 (3D7) - RON2 peptide interaction | AlphaScreen AMA1-biotinylated RON2 peptide binding | Potency, µM (top dose mostly 58.2 µM), without a hit: at the highest dose activity change, negative = inhibition, usual class: inhibitors | actives 0.2% (n = 360,000) | AID 720542, 2013;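 further: potency means the concentration at half of the fitted maximal effect; 0% = vehicle wells and -100% = peptide control; nearly all actives have a fitted effect of over 45% in size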
#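 AMA1 (3D7) with his tag at 25 nM final met compounds first, then biotinylated RON2 peptide at 25 nM; detection used donor plus acceptor beads, 10 µg/mL apiece, read by AlphaScreen after 30 min at room temperature.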
# SARS PLP yeast: qHTS of Yeast-based Assay for SARS-CoV PLP; S. cerevisiae expressing SARS-CoV PLpro, growth rescue; Potency, µM (doses to about 32.9 µM), without a hit: at the top dose activity, positive = growth rescue, hits mostly activators; actives 0.19% (n = 330,000); calls by dose curve; further: potency means the concentration at half of the fitted maximal effect; 0% is about no effect; nearly all actives have a fitted effect of over 55% in size
# CHX counter: Cycloheximide Counterscreen for Small Molecule Inhibitors of Shiga Toxin. cell reporter, cycloheximide protein synthesis inhibition counterscreen. max response, %. actives 12% (n = 300,000); in the data active means max response mostly above about 13%, no sharp cut-off; inactive means mostly below about 14%; further: read at 38.3 µM for the half of the compounds with a filed dose; 0% is about no effect
# Pf growth 48h: Primary qHTS for delayed death inhibitors of the malarial parasite plastid, 48 hour incubation. Potency, µM (titrated, usually from 28.7 µM), for the others: at the highest dose activity change, negative = inhibition, hits mostly inhibitors. actives 5.9% (n = 310,000). P. falciparum luciferase growth in erythrocytes, 48 h; further: potency means the concentration at half of the fitted maximal effect; on the % scale 0 is the no-effect control and ±100 the full control effect
#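 Compounds are pin-transferred into medium, infected erythrocytes (2% hematocrit, 0.1% parasitemia final) are added, and plates sit one parasite generation at 37 C in 5% CO2. Detection reagent is then added and luminescence measured.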
# Active calls of the source: *; i = inactive; ? = inconclusive; · = no result given; + = active, no number; [ ] = another dose, or the depositor's remark. Sampled rows, rich in hits. Any-hit rate of the full collection: about 19%. Unless noted, the call rests on the fitted dose curve; in most records, active means well fitted curve in the direction sought with a large enough effect; inconclusive means small, poorly fitted or top-dose-only effect, or another doubt; inactive means no such curve, though single readings can be large; an effect the other way counts as inactive or inconclusive.
SMILES,Shiga inhibitor,Pf growth 96h,AMA1 RON2 block,SARS PLP yeast,CHX counter,Pf growth 48h
Cn1c(=O)[nH]c2ccc([N+](=O)[O-])nc21,-9.1,40.9%,-16.1%,6.5%,-4.0,5.0%
COc1cc2c(cc1OC)CN(S(=O)(=O)c1cccs1)CC2,-4.2,0.6%,-20.5%,-1.8%,5.2,1.8%
Cc1cccc(C(=O)O/N=C(\N)c2cccc([N+](=O)[O-])c2)c1,98.8*,-0.6%,-2.5%,-4.5%,52.9*,38.3%
O=C(NNC(=O)c1ccc[nH]1)Nc1cc(Cl)cc(Cl)c1,31.3,38.6%,38.9%,0.6%,14.8*,13.2%
O=C(COC(=O)c1cnccn1)c1cccc([N+](=O)[O-])c1,5.3,1.3%,0.0%,1.9%,-2.4,7.3%
C=CCn1cnc2c(oc3ccccc32)c1=O,35.6,-9.9%,-1.4%,0.3%,25.1*,55.6%
CC(=O)Nc1ccc(CNc2nc3cc(-c4ccsc4)sc3c(=O)n2C)cc1,·,·,-0.3%,·,·,·
COc1cccc(C(=O)OCC(=O)c2c[nH]c3ccccc23)c1O,92.6*,30.4%,-4.6%,1.1%,33.5*,35.1%
CN(C)c1nc(NC(C)(C)C)nc(SCC(=O)Nc2ccccc2)n1,-0.8,-4.2%,-8.2%,-1.6%,6.4,14.7µM*
CC1(C(=O)OCC(=O)Nc2nc(-c3ccc(F)c(F)c3)cs2)CC1(Cl)Cl (stereo not drawn),53.8*,34.8%,-20.4%,0.0%,12.5,4.9%
CCOC(=O)COc1ccccc1/C=C1/NC(=O)NC1=O,-5.2,10.4µM*,-3.2%,1.7%,-3.6,13.5%
CN(CC(=O)Nc1cccc(S(=O)(=O)N(C)C)c1)Cc1ccccc1,28.2,-21.8%,5.1%,1.4%,23.4*,-16.2%
CN(C)S(=O)(=O)c1cc(NC(=O)Cn2ccsc2=N)ccc1Cl,-5.2,1.5%,5.1%,-2.5%,7.9,4.4%
CC[C@@H](C)C(NC(=O)OC(C)(C)C)c1cn([C@@H](Cc2ccc(O)cc2)C(=O)N2CCN(C(=O)OC(C)(C)C)CC2)nn1 (stereo partly drawn),14.9,8.28µM*,-1.9%,-0.1%,-1.7,11.0%
C[C@@]12C(=O)OC(=O)[C@]1(C)C1CCC2O1,·,1.85µM*,39.3%,·,·,2.94µM*
FC(F)(F)c1ccc(Cl)c(Nc2nnc(-c3ccncc3)s2)c1,·,·,0.0%,·,·,·
COc1ccc(NC(=O)C2=Cc3ccccc3OC2)cc1,43.9,107.0%,0.2%,-2.8%,24.8,i
CCc1ccc(N(C(=O)c2csnn2)C(C(=O)NC(C)(C)CC)c2cccnc2)cc1 (stereo not drawn),12.1,?,19.9%,-2.6%,-0.5,-20.8%
COc1cc(OC)cc(C(=O)N(CCCN2C(=O)c3cccc4cccc(c34)C2=O)c2cccc(OC)c2)c1,1.0,-99.3%,-4.4%,10.5%,6.7,9.28µM*
CCOC(=O)C1CCN(C(=O)c2ccc3c(=O)n4nc(Nc5ccccc5OC)sc4nc3c2)CC1,·,·,-3.2%,·,·,·
CCCN(C(=O)c1cccs1)c1nnc(-c2ccncc2)s1,56.8*,?,0.2%,-4.2%,22.2*,67.6%
CN(C)/C=N/C(=S)Nc1cc(Cl)cc(Cl)c1,-6.0,?,23.3%,-0.9%,3.7,6.2%
Cc1cc(C(=O)CN2C(=O)NC3(CCCc4ccccc43)C2=O)c(C)n1C (stereo not drawn),-3.9,·,-2.2%,-2.2%,-1.2,?
CC(=O)Nc1sc(NC(=O)c2ccc(C)cc2)nc1-c1cccs1,17.9,?,5.4%,-0.4%,-4.5,-27.4%
COc1ccccc1N1CCN(C(=O)c2ccc3c(c2)CCN3S(=O)(=O)c2ccccc2)CC1,45.9,?,-0.9%,-5.0%,39.7,8.28µM*
SMILES,Shiga inhibitor,Pf growth 96h,AMA1 RON2 block,SARS PLP yeast,CHX counter,Pf growth 48h
Cc1c(Nc2nc(-c3cccc([N+](=O)[O-])c3)cs2)c(=O)n(-c2ccccc2)n1C,-1.2,3.0%,-5.2%,0.1%,-2.0,-0.7%
Cc1cc(C)c2cc(C(c3nnnn3C3CCCC3)N3CCOCC3)c(=O)[nH]c2c1 (stereo not drawn),-3.6,0.4%,3.3%,2.7%,13.5,?
O=C1CN(S(=O)(=O)c2c(F)cccc2F)CCN1S(=O)(=O)c1ccc2c(c1)OCCO2,-3.4,·,·,·,-1.7,·
FC(F)(F)c1cnc(NNC(=S)Nc2ccc(Cl)cc2)c(Cl)c1,-3.5,7.38µM*,12.8%,-8.8%,13.3,?
COc1cc(NC(=O)C2CCN(S(=O)(=O)c3ccc(N4CCCC4=O)cc3)CC2)cc(OC)c1,-1.0,9.28µM*,-10.3%,2.9%,-2.4,-27.2%
S=C(NCc1ccccc1)Nc1cccc(Cl)c1,25.2,27.3%,-0.3%,-0.2%,11.6,2.3%
Fc1ccc(-c2csc3ncnc(Cl)c23)cc1,13.2,?,-1.1%,12.8%,0.1,0.233µM*
CCOC(=O)c1cnc2ccccc2c1NCCO,40.7,?,-2.7%,1.8%,9.0,-6.6%
COC(=O)c1sccc1NC(=O)Nc1ccc(F)cc1F,-7.7,11.7µM*,9.6%,-1.4%,9.7,-1.9%
Cc1cc(-c2csc(N)n2)c(C)n1-c1ccc(Cl)c(Cl)c1,-10.8,-27.3%,-0.6%,?,-3.2,4.2%
COc1ccc(-c2nc3ccc([N+](=O)[O-])cc3o2)cc1,+,36.1%,-16.6%,-6.7%,38.8*,115.1%
O=c1[nH]c(/C=C\c2ccccc2F)nc(O)c1[N+](=O)[O-],·,13.1µM*,6.3%,13.1%,7.1,-9.0%
CC(C)=CCCC(C)NC(=O)NC1CCCCC1 (stereo not drawn),38.1,13.0%,-0.2%,?,22.6*,9.4%
CCC(C)NC(=O)c1cc2c(=O)n3ccccc3nc2s1 (stereo not drawn),31.8*,?,9.7%,-0.3%,34.9*,39.6%
O=[N+]([O-])C(/C=C(/Cl)[N+](=O)[O-])=C(N1CCCCC1)N1CCCCC1,16.9,5.22µM*,7.9%,-1.2%,2.6,8.28µM*
O=C(Nc1ccc(Cl)c(Cl)c1)C1CC1,·,?,·,·,·,3.4%
CN(C)c1nc(NCc2ccccc2)nc(SCC(=O)Nc2ccccc2)n1,-1.3,?,3.6%,6.5%,-4.5,?
